Compounds with a hit are over-represented: about 10% of the library has one in this group of screens.
GPT2 inhibitor – GPT2 alanine aminotransferase inhibition; Q8TD30; Recombinant GPT2, coupled pyruvate oxidase/HRP Amplex Red fluorescence; Potency, µM (highest dose often 57.7 µM), for the others: at the top dose activity change, negative = inhibition, actives largely listed as inhibitors; 100,000 tested, 0.25% active; further: nearly all actives have a fitted effect of over 60% in size
Target sequence (Q8TD30 whole entry, looked up): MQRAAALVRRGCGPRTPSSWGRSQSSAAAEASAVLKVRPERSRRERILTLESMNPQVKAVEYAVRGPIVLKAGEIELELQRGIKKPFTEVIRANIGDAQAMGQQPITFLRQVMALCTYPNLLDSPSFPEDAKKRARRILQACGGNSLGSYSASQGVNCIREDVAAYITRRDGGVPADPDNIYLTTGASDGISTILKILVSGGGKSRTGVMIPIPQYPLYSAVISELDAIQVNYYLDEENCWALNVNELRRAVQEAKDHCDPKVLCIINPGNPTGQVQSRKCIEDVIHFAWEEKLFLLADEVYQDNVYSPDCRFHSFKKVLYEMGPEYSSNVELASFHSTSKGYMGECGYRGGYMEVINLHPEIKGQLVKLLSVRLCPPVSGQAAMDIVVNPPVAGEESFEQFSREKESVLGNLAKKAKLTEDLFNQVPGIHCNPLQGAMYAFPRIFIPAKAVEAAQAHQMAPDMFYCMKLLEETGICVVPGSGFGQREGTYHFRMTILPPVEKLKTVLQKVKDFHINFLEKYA
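Fluorescence read-out: pyruvate from GPT2 turnover coupled to pyruvate oxidase, HRP and Amplex Red (0.2mM ThPP, 0.2U/mL PO and HRP, 50uM Amplex final). Substrates 250uM a-KG, 2mM L-alanine; enzyme 10ng/uL; 30 min RT.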
3T3 cytotox – cytotoxic compounds in NIH 3T3 cells; Potency, µM (titrated, usually from 96.7 µM), for inactives: at the highest dose activity change, negative = cytotoxicity, hits mostly inhibitors; NIH 3T3 viability, CellTiter-Glo ATP luminescence, 48-72 h; 94,000 tested, 4.3% active; further: nearly all actives have a fitted effect of over 55% in size
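NIH 3T3 cells at 400 cells/well received 23 nL of compound by pintool and were incubated 48 or 72 h at 37 °C. Viability was read as ATP-coupled CellTiter-Glo luminescence.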
HEK293 tox – kills HEK 293 cells; HEK 293 viability, ATP luminescence (CellTiter-Glo), 48-72 h; Potency, µM (doses to about 115 µM), for inactives: at the highest dose activity change, negative = cytotoxicity, hits mostly inhibitors; 94,000 tested, 6.6% active; AID 1345083; further: nearly all actives have a fitted effect of over 60% in size
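ATP-coupled CellTiter-Glo luminescence served as viability read-out, recorded 10 min after reagent addition at room temperature. HEK 293 cells, 250 cells/well, had been incubated with pintool-transferred compound for 48 or 72 hr at 37 degree Celsius.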
FLuc inh – blocks purified firefly luciferase enzyme activity. purified P. pyralis luciferase, luminescence, biochemical. AID 1347043. 76,000 tested, 2.5% active. Potency, µM (titrated, usually from 115 µM), actives largely listed as inhibitors. P08659; further: nearly all actives have a fitted effect of over 65% in size
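Cell-free enzyme assay, 10nM P. pyralis luciferase, luciferin and ATP each at 10uM. Inhibition profiled over a 6-point titration, read as luminescence.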
hNpr1 antagonist – antagonists of human natriuretic peptide receptor Npr1 | P16066 | HEK293 hNpr1 GloSensor cGMP, ANP-stimulated luminescence | Potency, µM (series often up to 46.3 µM), for inactives: top-dose activity change, negative = inhibition, usual class: inhibitors | 76,000 tested, 1.6% active; calls by dose curve; further: nearly all actives have a fitted effect of over 60% in size
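Compound pre-incubated 30 min at room temperature on GloSensor-loaded HEK293 cells stably carrying hNpr1 and the pGS-40F cGMP biosensor. Stimulation uses hNppA at 0.1 nM final; luminescence is taken at baseline and 20 min post-agonist.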
* = called active by the depositor; i = inactive; ? = inconclusive; · = no result shown; [ ] = dose if it differs, or a comment. Unless noted, the call rests on the fitted dose curve; in most records, active means well fitted curve in the direction sought with a large enough effect; inconclusive means small, poorly fitted or top-dose-only effect, or another doubt; inactive means no such curve, though single readings can be large; an effect the other way counts as inactive or inconclusive. On the % scale 0 is the no-effect control and ±100 the full control effect; potency means the concentration at half of the fitted maximal effect.

SMILES | GPT2 inhibitor | 3T3 cytotox | HEK293 tox | FLuc inh | hNpr1 antagonist
CCCN1C(CC(C)C)=NS(=O)(=O)c2cc(NC(=O)c3ccccc3Cl)ccc21 | i | -17.6% | 3.7% | i | -18.5%
CCC1Oc2ccc(NC(=O)c3ccc(F)cc3F)cc2CN(Cc2ccc3c(c2)OCO3)C1=O (stereo not drawn) | 4.1% | -29.2% | ? | i | -17.0%
COc1cccc(-c2cc(C(=O)NCc3cccc(Cl)c3)c3cnn(C)c3n2)c1 | · | 22.4µM* | ? | · | ·
Cc1nc(C2CCCCN2C(=O)Nc2ccccc2F)n[nH]1 (stereo not drawn) | i | -17.9% | -11.1% | · | ·
O=C(c1ccc(F)cc1)N1CCCC(C(=O)N2CCC(c3ccccc3)CC2)C1 (stereo not drawn) | -10.2% | ? | ? | · | ·
Cc1ccc(-c2cc3c(ccn3C)c(C(=O)NCc3cccnc3)n2)cn1 | i | 35.5µM* | ? | i | 7.8%[70.6 µM]
C=C1CC2C3(C)C(OC(C)=O)CC(=O)OC(C)(C)C3C(O)C(OC(C)=O)C2(C)C2C(=O)OC(C)C(=O)C12C (stereo not drawn) | i | · | · | · | ·
O=C(c1cccc(F)c1)N1CCCC(n2cc(-c3nc(-c4ccccc4)no3)nn2)C1 (stereo not drawn) | -12.8% | ? | ? | ? | ?
Cc1cccc(CNC(=O)C2CCCN(c3cnc4nc(C)c(C)nc4c3)C2)c1 (stereo not drawn) | -4.9% | -24.9% | -14.8% | i | 4.6%
COc1ccc(C(=O)NC2CCCN(c3cc(-c4ccc(Cl)cc4)[nH]n3)C2)cc1 (stereo not drawn) | -7.5% | 35.5µM* | ? | ? | -25.0%
O=C(CCCc1ccccc1)N1CCN(C(=O)c2nnn3c2COC(c2ccccc2)C3)CC1 (stereo not drawn) | i | 3.5% | -4.1% | i | -1.1%
Oc1cc(O)cc(/C=C/c2ccc(O)c(O)c2)c1 | 6.31µM* | · | · | · | ·
Cc1c(-c2ccccc2F)[nH]c2ccc(CNC(=O)CCN3CCCC3=O)cc12 | 2.5% | -27.2% | ? | 28.2µM* | 0.1%
Cc1ccc(-c2cc(C(=O)N3CCN(Cc4ccccc4)CC3)c3cnn(C)c3n2)cc1 | i | ? | ? | · | ·
O=C(c1cccc(Cl)c1)N1CCC(C(=O)N2CCCC(c3nc4ncccc4[nH]3)C2)CC1 (stereo not drawn) | i | ? | -2.1% | · | ·
c1ccc(-c2cn3c(n2)CO[C@@H](CNCC2CCCCC2)C3)cc1 | -3.6%[88.5 µM] | 100µM* | 100µM* | i | -2.3%[70.6 µM]
Cc1ccc(-c2cccc(CN3CCCC3C(=O)NCc3cccc(F)c3)c2)cc1Cl (stereo not drawn) | · | ? | 44.7µM* | · | ·
CCN(CC)c1cc(CCC(=O)NCCN(C)C2CCCCC2)ccn1 | i | -21.8% | ? | i | 1.3%
Cc1ccc(CN2CCc3ncc(C(=O)NCCOc4ccccc4)n3CC2)o1 | i | 35.5µM* | 50.1µM* | i | -9.5%[70.6 µM]
CCOC(=O)C1CCN(C(=O)c2cn3cc(-c4ccc(OC)cc4)sc3n2)CC1 | i | ? | ? | · | ·
COc1ccccc1-c1cc(C(=O)N(C)CC#N)c2cnn(C)c2n1 | · | -28.3% | -18.4% | · | ·
COc1ccc(-c2cc(N3CCOCC3=O)c3cncn3c2)cc1OC | -18.0%[88.5 µM] | ? | -6.7%[172 µM] | i | 0.8%[70.6 µM]
CC(C)N1CCC(N2CCCC(N3CCN(c4cccc(C(F)(F)F)c4)CC3)C2)CC1 (stereo not drawn) | i | ? | 20µM* | i | 6.0%
Cc1ccc(NC(=O)Nc2ccccc2)c(=O)n1CC(=O)N1CCN(c2ccccc2)CC1 | i | i | ? | 11.2µM* | -0.9%
CCC(C)(C)c1ccc2c(C(=O)N3C[C@H](N)C[C@H]3C(=O)NC)csc2c1 | i | ? | ? | i | 1.9%
SMILES | GPT2 inhibitor | 3T3 cytotox | HEK293 tox | FLuc inh | hNpr1 antagonist
Cc1cc(C)cc(-c2ccc(CN3CCCC(NC(=O)Nc4ccccc4)C3)cc2)c1 (stereo not drawn) | i | 10µM* | ? | · | ·
C=CCn1cc2c3c(cccc31)[C@H](CC(C)C)N[C@H](C(=O)NCCOC)C2 | 1.5%[88.5 µM] | 89.1µM* | 56.2µM* | ? | -2.3%[70.6 µM]
OCC1CNCCC12CCN(Cc1ccc3ccccc3c1)CC2 (stereo not drawn) | 3.6% | 44.7µM* | 28.2µM* | i | -4.3%
Cc1cccc(-n2nc(C)c(CCC(=O)N(C)C(C)C)c2Oc2ccccc2)c1 | -9.8% | 15.8µM* | 39.8µM* | i | -27.3%
CN(Cc1ccsc1)Cc1cccc(C(F)(F)F)c1 | 2.9%[88.5 µM] | -17.5%[138 µM] | -15.2%[172 µM] | · | ·
O=C(Nc1nc2ccccc2s1)C1CC(=O)N(c2n[nH]c3cccc(F)c23)C1 (stereo not drawn) | 3.8% | 25.1µM* | 12.6µM* | i | -15.4%
C=CCCC(=O)N1[C@@H](c2ccco2)[C@@H](C(=O)OCC)C[C@]12CCCCN(CCOC)C2=O | · | -15.9% | ? | · | ·
CNC(=O)CCn1ncc2cc(OCc3ccccc3-c3ccccc3C)ccc21 | -3.3%[88.5 µM] | ? | ? | i | -17.8%[70.6 µM]
COc1cccc(-c2ccc(CN3CCCC(NC(C)=O)C3)cc2)c1 (stereo not drawn) | i | -41.3% | ? | · | ·
COc1cccc([S+](=O)([O-])N2CCC3(CC2)C(=O)NN=C3c2cccnc2)c1 | i | ? | ? | i | ?
COc1ccc(-c2cc(-c3ccc(CO)cc3)cn3cncc23)cc1 | 0.8%[88.5 µM] | ? | 79.4µM* | i | -17.2%[70.6 µM]
COC(=O)C1=C(C)N=C2SC=C(CC(=O)N3CCCC3)N2C1c1ccc(C)cc1C (stereo not drawn) | ? | 25.1µM* | ? | i | ?
CC(C)Cn1c(=O)c(C(=O)N2CCC(C#N)CC2)nc2cccnc21 | i | ? | 0.7%[172 µM] | · | ·
Cc1nc(-c2cccc(Cl)c2)n(CC(=O)Nc2ccc(C(F)(F)F)cc2)c(=O)c1CCO | ? | 15.8µM* | 31.6µM* | i | -22.4%
COc1ccc(-c2noc(Nc3cc(OC)c(OC)c(OC)c3)n2)cc1OC | -2.3% | ? | 22.4µM* | i | -27.8%
O=C1COc2ccc(-c3ccncc3)nc2CN1Cc1ccccc1F | 3.3%[88.5 µM] | 89.1µM* | ? | i | 0.7%[70.6 µM]
CN(C)c1ccc(-c2nnc([C@H]3CCN(C4CCC4)C3)o2)cc1 | 4.9%[88.5 µM] | 3.4%[138 µM] | -11.0%[172 µM] | 70.8µM* | 1.3%[70.6 µM]
COC(=O)[C@@H]1Cc2c([nH]c3ccccc23)[C@H]2C[C@@H](NCc3cccnc3)C[C@@H](c3ccc(OC(F)(F)F)cc3)N21 | -8.2% | 31.6µM* | 28.2µM* | i | 6.4%
CC(=O)N1CCn2cc(C(=O)Nc3ccc(Cl)cc3Cl)nc2C1 | ? | ? | -27.6% | · | ·
CNC(=O)C1CCCN(Cc2cccc(-c3ccc(F)cc3F)c2)C1 (stereo not drawn) | i | ? | 63.1µM* | · | ·
CC(=O)Nc1nc2c(s1)C[C@@H]1[C@](C)(CO)[C@H](O)CC[C@@]1(C)[C@@H]2CC(=O)NC1CC1 | ? | -18.4%[138 µM] | -10.8%[172 µM] | i | -2.8%[70.6 µM]
COc1cccc(N2C(=O)NC(=NC3CCCC3)C23CCN(Cc2cccnc2)C3)c1 (stereo not drawn) | 1.1% | ? | i | · | ·
c1ccc(CNC[C@H]2Cn3c(-c4ccccc4)cnc3CO2)cc1 | -36.1%[88.5 µM] | -34.6%[174 µM] | ? | i | -13.3%[70.6 µM]

Screening data from PubChem.
